Compound activity (PubChem)
A selection: hits, their analogues and other compounds. The true share with any hit is near 7.3%.
SMN2 splice up = enhancers of SMN2 splice variant expression; HEK293 SMN2-luciferase splicing reporter, luminescence, 30-36 h; Potency, µM (top dose mostly 46.1 µM), for inactives: at the highest dose activity change, positive = activation, usual class: activators; 2.8% of 210,000 active; further: % of control where 0% means no effect; nearly all actives have a fitted effect of over 55% in size
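qHTS luciferase splicing reporter: luminescence rises when SMN2 exon 7 is included in transfected HEK293 cells. Compound exposure lasted 30-36 h at 37C, with 4.5 mM final sodium butyrate as control, followed by a ONE-Glo read.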
ELG1 genotoxic = induces genotoxicity in HEK293T cells with luciferase-tagged ELG1. HEK293T ELG1-luciferase reporter, luminescence, 16 h. Potency, µM (doses to about 46 µM), without a hit: at the top dose activity change, positive = activation, actives largely listed as activators. 1.3% of 330,000 active. AID 504466; further: % of control where 0% means no effect; nearly all actives have a fitted effect of over 60% in size
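Genotoxicity was scored as increased ELG1-luciferase reporter signal, measured by ONE-Glo luminescence (30 min, room temperature). Compound or vehicle exposure of the HEK293T reporter cells lasted 16 hr at 37°C.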
NPC1 promoter act = NPC1 promoter activation; 2.4% of 320,000 active; Huh7 NPC1 promoter luciferase reporter, 24 h; AID 485313; Potency, µM (series often up to 9.22 µM), for inactives: at the top dose activation, usual class: activators; further: % of control where 0% means no effect; nearly all actives have a fitted effect of over 60% in size
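Luciferase expression driven by the NPC1 promoter was measured in stably transfected Huh7 cells after a 24 h compound incubation, using a luciferase reagent and a luminescence read.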
FLuc counter = inhibits or activates purified firefly luciferase, miR-21 counter-screen; P08659; purified FLuc, Km substrates, luminescence inhibition; Potency, µM (highest dose often 57.5 µM), for inactives: at the top dose activity change, negative = inhibition, actives largely listed as inhibitors; 6.9% of 360,000 active; AID 588342;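 further: plate controls were vehicle for no effect and reference inhibitor for full effect; nearly all actives have a fitted effect of over 55% in size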
Target sequence (P08659 whole entry, looked up): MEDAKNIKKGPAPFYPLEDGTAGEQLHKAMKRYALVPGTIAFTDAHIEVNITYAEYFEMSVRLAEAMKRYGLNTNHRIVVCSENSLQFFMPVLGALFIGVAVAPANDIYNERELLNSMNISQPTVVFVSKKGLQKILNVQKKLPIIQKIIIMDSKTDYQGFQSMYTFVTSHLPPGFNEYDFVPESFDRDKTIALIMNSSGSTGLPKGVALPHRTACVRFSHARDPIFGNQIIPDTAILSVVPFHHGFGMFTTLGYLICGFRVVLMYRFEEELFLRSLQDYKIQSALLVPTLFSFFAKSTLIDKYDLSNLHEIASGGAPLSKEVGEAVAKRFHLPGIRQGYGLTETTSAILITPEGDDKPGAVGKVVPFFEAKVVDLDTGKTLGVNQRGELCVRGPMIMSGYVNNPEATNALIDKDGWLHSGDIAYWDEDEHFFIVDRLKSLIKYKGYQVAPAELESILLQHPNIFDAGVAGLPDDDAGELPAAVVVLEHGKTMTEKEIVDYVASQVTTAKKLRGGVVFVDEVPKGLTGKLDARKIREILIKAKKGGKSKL
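Biochemical qHTS of compounds, final roughly 60 µM downward over six points, against 10 nM purified firefly luciferase using Km concentrations of substrates (10 uM D-luciferin, 10 uM ATP) in Tris acetate pH 7.5 buffer; luminescence output.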
Rab9 promoter act = activators of Rab9 promoter; Huh7 Rab9 promoter-luciferase reporter, luminescence, 24 h; Potency, µM (titrated, usually from 9.22 µM), inactives show at the highest dose activation, negative = inhibition, hits mostly activators; 2.8% of 320,000 active; AID 485297; further: % of control where 0% means no effect; nearly all actives have a fitted effect of over 60% in size
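Measured in stably transfected Huh7 cells bearing a Rab9 promoter–luciferase construct: 24 h compound treatment at 37 °C, followed by luminescence detection.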
p53 reactivation = restores transcriptional activity of mutant p53 | 0.063% of 320,000 active | H1299 p53-A138V BP100-luciferase reporter, luminescence, 24 h | Potency, µM (series often up to 92.2 µM), for inactives: at the top dose activity change, positive = activation, actives largely listed as activators; further: % of control where 0% means no effect; nearly all actives have a fitted effect of over 45% in size
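p53-null H1299 cells stably carrying temperature-sensitive p53-A138V and a BP100-luciferase reporter were pinned with compounds (4-point, 1:5 series) and held 24 hrs at 37 deg C. Luminescence was read 10 min after detection reagent.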
* marks the source's active call; other numbers are inactive results; ? = inconclusive; / = no result given; [ ] = another dose, or the depositor's remark. The call rests on the fitted dose curve; in most records, active means well fitted curve in the direction sought with a large enough effect; inconclusive means small, poorly fitted or top-dose-only effect, or another doubt; inactive means no such curve, though single readings can be large; an effect the other way counts as inactive or inconclusive. Potency means the concentration at half of the fitted maximal effect.

SMILES	SMN2 splice up	ELG1 genotoxic	NPC1 promoter act	FLuc counter	Rab9 promoter act	p53 reactivation
CCOc1ccc(C(CC(=O)O)NC(=O)c2sc3ccccc3c2Cl)cc1 (stereo unspecified)	-6%	3%	1%	0%	2%	-16%
CN(C)c1ccc(-c2cc(NCc3ccccc3)ncn2)cc1	0.79µM*	/	/	/	/	/
Cc1ccc(C(=O)Nc2cccc(C(=O)N3CCOCC3)c2)cc1	?	?	4µM*	9.5µM*	2µM*	13%
Clc1ccc(CSc2nc3ncccc3[nH]2)cc1	13µM*	/	/	6µM*	/	/
COC(=O)N1C2=C(c3ccccc3[C@@H]1CC(=O)Nc1ccc3ccc4cccc5ccc1c3c45)[C@@H]1C(=O)N(c3ccccc3)C(=O)[C@@H]1[C@H](C)C2	-4%[9.22 µM]	/	/	/	/	/
Cc1cccc(NC(=O)CSc2nnc(NC(=O)C3CC3)s2)c1C	/	8%	-1%	0%	16%	14%
COC(=O)Cc1ccc(NC(=O)c2cccs2)cc1	11µM*	15%	?	21µM*	2.8µM*	?
O=c1cc(-c2ccc(O)cc2)oc2ccc(O)cc12	?	10%	?	12µM*	3.5µM*	?
CC#C[C@]1(O)CC[C@H]2C3CCC4=CC(=O)CCC4=C3[C@@H](c3ccc(N(C)C)cc3)C[C@@]21C (stereo partly specified)	-39%	/	/	/	/	/
CCCCc1nc2cc(C(=O)N3CCCCC3C(=O)OC)ccc2o1 (stereo unspecified)	/	?	?	15µM*	2.8µM*	?
CSc1ncccc1C(=O)OCC(=O)c1ccccc1	2%	4%	1%	12µM*	0%	-4%
O=[N+]([O-])c1ccc(CSc2nc3ccccc3o2)cc1	7.9µM*	?	0.63µM*	2.4µM*	0.89µM*	?
O=C(Nc1ccc(Nc2ccc3c(c2)C(=O)c2ccccc2C3=O)c2c1C(=O)c1ccccc1C2=O)c1ccccc1	-11%[9.22 µM]	/	/	/	/	/
CCc1nc2oc3cc(OC)ccc3c(=O)c2c(=O)n1Cc1ccccc1	-27%	5%	1%	5%	10%	-4%
Cc1c(/C(O)=C2\C(=O)C(=O)N(CCN(C)C)C2c2ccco2)cnn1-c1ccccc1 (stereo unspecified)	-5%	9.2µM*	?	27µM*	?	21%
Cc1ccc(O)c(NC(=O)c2ccc3c(c2)C(=O)N(Cc2cccnc2)C3=O)c1	/	8%	1%	1.9µM*	-1%	19%
Cc1ccc(C2=NNC(c3cccc(F)c3)S2)cc1 (stereo unspecified)	1.6µM*	-23%	0.56µM*	0.43µM*	0.5µM*	35%
Cc1c(C(=O)NCc2ccccc2Cl)sc2nc[nH]c(=O)c12	/	/	/	-2%	/	/
Nc1cc(-c2cccc(Br)c2)nn1Cc1ccccc1	-40%	11%	7%	?	5%	29%
CCSc1nnc(NC(=O)Nc2cccc(C)c2)s1	/	-9%	?	11µM*	?	12%
N#C/C(=C\c1c[nH]c2ccccc12)C(N)=O	/	-4%	0%	?	0%	2%
COc1ccccc1N1CCN(C(=O)C(=O)c2c[nH]c3ccccc23)CC1	/	2%	0%	2%	-2%	1%
Oc1ccccc1/C=N/Nc1ccccc1	-4%	?	-3%	7.6µM*	26%	?
Clc1ccc(SCc2cc(-c3ccccc3)no2)cc1	-18%	-2%	14%	?	21%	0%
Cc1ccc(Nc2c(-c3ccc(N4CCOCC4)cc3)nc3cnccn23)cc1	/	?	17%	5.4µM*	16%	-2%
COc1ccc(/C=C/C(=O)c2ccccn2)cc1	8%	?	4µM*	0.38µM*	0.89µM*	?
COc1cc(/C=C2\SC(N)=NC2=O)cc(Cl)c1O	/	0%	-3%	0%	3%	/
Cc1cccc(OCc2nc3ccccc3c(=O)n2N)c1	?	?	?	17µM*	?	?
O=C1/C(=C\c2ccc(Br)o2)Cc2ccccc21	-25%	?	0%	15µM*	2%	?
